miR122 inh: miR-122 sensor activation | Huh7 psiCHECK-miR122 Renilla luciferase sensor, 48 h | activation, % at 12.5 µM | 340,000 compounds, 0.14% hits;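 active = mean activation of 30% or more, with every replicate also reaching 30%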;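 also: higher luciferase signal means stronger suppression of miR-122 activity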
Of the large screens only hits and unclear results are named; the others gave an inactive call. This is one part of a sample in which hits are shown more often than they occur.

O=C(OCn1ncc(Cl)c(Cl)c1=O)c1ccccc1Cl	miR122 inh 61.2
C[C@H]1CN([C@@H](C)CO)S(=O)(=O)c2ccc(Br)cc2O[C@@H]1CN(C)C(=O)CC1CC1	none
Cc1ccccc1OCC(O)CNC1CCC(NCC(O)COc2ccccc2C)CC1 (configuration not stated)	miR122 inh 31
C[C@@H]1CN([C@H](C)CO)S(=O)(=O)c2ccc(C#C[C@@H](C)O)cc2O[C@@H]1CN(C)Cc1cccnc1	none
CCCC(=O)Nc1ccc2c(c1)OC[C@@H](C)N(C)C[C@@H](C)[C@@H](OC)CN(C)C2=O	none
C[C@@H]1CN([C@H](C)CO)S(=O)(=O)c2ccc(-c3ccccc3)cc2O[C@H]1CN(C)C(=O)C1CCCCC1	none
COc1ccc(Cn2c(SCc3ccccc3C)nc3cc(OC)c(OC)cc3c2=N)cc1	miR122 inh 62.1
COCC#Cc1ccc2c(c1)O[C@@H](CN(C)C(=O)COC)[C@H](C)CN([C@@H](C)CO)S2(=O)=O	none
CCC(=O)Nc1ccc2c(c1)C(=O)N(C)C[C@@H](OC)[C@H](C)CN(C(C)=O)[C@H](C)CO2	none
C[C@H](CO)N1C[C@H](C)[C@H](CN(C)CC2CCOCC2)Oc2ncc(C3=CCCCC3)cc2C1=O	none
CCCN1C[C@H](C)[C@@H](OC)CN(C)C(=O)c2ccc(NC(=O)COC)cc2OC[C@H]1C	none
C[C@@H]1CN([C@H](C)CO)C(=O)c2cc(C#Cc3ccccn3)cnc2O[C@H]1CN(C)Cc1cncnc1	none
CN1C(=O)c2cc(NC(=O)Cc3cccs3)ccc2OC[C@@H]2O[C@@H](CC(=O)NCC3CCCCC3)CC[C@@H]21	none
C[C@@H]1CN([C@H](C)CO)S(=O)(=O)c2ccc(C#Cc3ccc(F)cc3)cc2O[C@@H]1CN(C)S(C)(=O)=O	none
COc1cccc(-c2ccc3c(c2)O[C@H](CN(C)Cc2cccnc2)[C@H](C)CN([C@H](C)CO)S3(=O)=O)c1	none
C[C@H]1CN([C@@H](C)CO)C(=O)c2cc(C#CC(C)(C)O)cnc2O[C@H]1CN(C)C(=O)C1CC1	none
